{
  "source": "paper PMC7862700",
  "about": "“An all-to-all approach to the identification of sequence-specific readers for epigenetic DNA modifications on cytosine”",
  "experiment_in_all_cases": "DAPPL (digital affinity profiling via proximity ligation, sequencing); 10 mM Tris-HCl pH 7.5, 50 mM NaCl, 1 mM DTT, 4% glycerol, room temperature, 30 min; GST-TFs on glutathione beads, 16-mer random dsDNA library, 0.1% formaldehyde crosslink after washing; high values mean tight binding",
  "key": {"FEV": {"target": "T1, FEV (Homo sapiens, UniProt Q99581 1-238)", "T1 sequence": "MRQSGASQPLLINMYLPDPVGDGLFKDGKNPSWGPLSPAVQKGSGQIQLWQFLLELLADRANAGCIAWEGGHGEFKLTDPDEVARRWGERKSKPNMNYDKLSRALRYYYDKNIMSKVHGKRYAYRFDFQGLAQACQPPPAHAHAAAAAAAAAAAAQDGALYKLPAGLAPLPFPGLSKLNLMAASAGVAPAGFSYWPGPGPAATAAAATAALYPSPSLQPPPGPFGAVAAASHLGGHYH", "details": "protein: recombinant; tags: N-terminal GST; dsDNA, one strand shown", "procedure,_shortened": "(§1)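 Binding signal is each hexamer's read frequency for a factor divided by its frequency in the tag-only sample. The factors were GST-fused human transcription factors from yeast, captured on glutathione beads, DNA-barcoded and pooled with that sample. Pools were incubated with 200 nmole of a random double-stranded 16-mer DNA library in Tris/NaCl/DTT/glycerol buffer at room temperature for 30 min, then washed, crosslinked with 0.1% formaldehyde, proximity-ligated with BsaI/T4 ligase (1 h, 37 °C), PCR-amplified and sequenced on an Illumina NextSeq500.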"}, "ETV5": {"target": "ETV5 (Homo sapiens, UniProt P41161 1-510)", "sequence (P41161 whole entry)": "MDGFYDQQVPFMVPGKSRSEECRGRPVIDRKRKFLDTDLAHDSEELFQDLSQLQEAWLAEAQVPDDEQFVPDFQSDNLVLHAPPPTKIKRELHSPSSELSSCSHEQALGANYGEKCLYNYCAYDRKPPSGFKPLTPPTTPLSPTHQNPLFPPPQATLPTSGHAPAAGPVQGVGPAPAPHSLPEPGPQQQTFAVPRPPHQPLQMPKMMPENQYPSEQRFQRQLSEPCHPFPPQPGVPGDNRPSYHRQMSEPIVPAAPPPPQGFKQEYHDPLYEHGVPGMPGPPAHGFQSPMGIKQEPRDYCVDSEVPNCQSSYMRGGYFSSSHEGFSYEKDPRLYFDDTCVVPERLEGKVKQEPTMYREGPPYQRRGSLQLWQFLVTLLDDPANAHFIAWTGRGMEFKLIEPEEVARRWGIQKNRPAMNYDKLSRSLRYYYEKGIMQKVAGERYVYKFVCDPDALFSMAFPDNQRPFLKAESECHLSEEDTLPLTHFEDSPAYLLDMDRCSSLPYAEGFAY", "details": "protein: recombinant; tags: N-terminal GST; dsDNA, one strand shown", "procedure,_shortened": "as §1"}, "HSF1": {"target": "HSF1 (Homo sapiens, UniProt Q00613 1-529)", "sequence (Q00613 whole entry)": "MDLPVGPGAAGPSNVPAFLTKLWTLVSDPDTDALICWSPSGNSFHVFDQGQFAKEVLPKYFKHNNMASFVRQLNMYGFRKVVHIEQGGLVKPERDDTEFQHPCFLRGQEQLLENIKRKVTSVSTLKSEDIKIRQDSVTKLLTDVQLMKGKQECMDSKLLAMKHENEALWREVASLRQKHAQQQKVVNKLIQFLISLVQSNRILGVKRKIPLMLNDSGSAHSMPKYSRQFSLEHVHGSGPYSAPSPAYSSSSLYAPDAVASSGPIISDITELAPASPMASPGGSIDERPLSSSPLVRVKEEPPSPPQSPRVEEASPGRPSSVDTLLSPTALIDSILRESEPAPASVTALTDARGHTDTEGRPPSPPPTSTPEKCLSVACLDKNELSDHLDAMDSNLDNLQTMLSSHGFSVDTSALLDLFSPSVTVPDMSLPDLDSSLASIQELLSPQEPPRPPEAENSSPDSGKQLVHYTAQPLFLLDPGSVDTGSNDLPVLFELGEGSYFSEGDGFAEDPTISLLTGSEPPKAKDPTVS", "details": "protein: recombinant; tags: N-terminal GST; chain copies: 3; dsDNA, one strand shown", "procedure,_shortened": "as §1"}, "ELF4": {"target": "ELF4 (Homo sapiens, UniProt Q99607 1-663)", "sequence (Q99607 whole entry)": "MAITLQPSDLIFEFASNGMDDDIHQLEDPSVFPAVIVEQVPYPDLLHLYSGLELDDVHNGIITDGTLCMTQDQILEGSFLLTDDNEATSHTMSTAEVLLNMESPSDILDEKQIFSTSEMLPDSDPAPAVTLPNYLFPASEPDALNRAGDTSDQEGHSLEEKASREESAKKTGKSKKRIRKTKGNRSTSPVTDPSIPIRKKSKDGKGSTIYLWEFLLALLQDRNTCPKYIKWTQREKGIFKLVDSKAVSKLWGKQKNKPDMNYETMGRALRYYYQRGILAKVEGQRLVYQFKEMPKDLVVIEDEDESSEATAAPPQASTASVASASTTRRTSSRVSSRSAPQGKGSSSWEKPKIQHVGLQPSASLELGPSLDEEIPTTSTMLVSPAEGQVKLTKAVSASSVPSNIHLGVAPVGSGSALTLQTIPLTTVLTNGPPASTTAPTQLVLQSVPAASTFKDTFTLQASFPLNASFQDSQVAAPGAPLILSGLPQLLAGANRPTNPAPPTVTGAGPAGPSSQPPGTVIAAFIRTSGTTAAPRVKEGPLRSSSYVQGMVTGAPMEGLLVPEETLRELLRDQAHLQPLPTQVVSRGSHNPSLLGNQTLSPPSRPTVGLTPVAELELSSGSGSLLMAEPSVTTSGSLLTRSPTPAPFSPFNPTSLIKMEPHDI", "details": "protein: recombinant; tags: N-terminal GST; dsDNA, one strand shown", "procedure,_shortened": "as §1"}, "ELK4": {"target": "T2, ELK4 (Homo sapiens, UniProt P28324-2 1-405)", "T2 sequence": "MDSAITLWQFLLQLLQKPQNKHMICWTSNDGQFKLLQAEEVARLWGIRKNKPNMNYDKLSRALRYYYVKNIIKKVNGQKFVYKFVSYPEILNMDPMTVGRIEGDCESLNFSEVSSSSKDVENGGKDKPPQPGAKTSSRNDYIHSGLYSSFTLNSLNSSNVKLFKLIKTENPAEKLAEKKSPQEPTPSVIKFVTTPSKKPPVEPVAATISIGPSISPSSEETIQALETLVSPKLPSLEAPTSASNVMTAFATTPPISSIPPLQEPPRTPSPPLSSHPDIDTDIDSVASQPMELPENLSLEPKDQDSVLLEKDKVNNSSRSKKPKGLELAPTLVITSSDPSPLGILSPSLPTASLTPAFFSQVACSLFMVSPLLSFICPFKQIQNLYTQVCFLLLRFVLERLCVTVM", "details": "protein: recombinant; tags: N-terminal GST; dsDNA, one strand shown", "procedure,_shortened": "as §1"}, "ETV2": {"target": "T3, ETV2 (Homo sapiens, UniProt O00321 1-342)", "T3 sequence": "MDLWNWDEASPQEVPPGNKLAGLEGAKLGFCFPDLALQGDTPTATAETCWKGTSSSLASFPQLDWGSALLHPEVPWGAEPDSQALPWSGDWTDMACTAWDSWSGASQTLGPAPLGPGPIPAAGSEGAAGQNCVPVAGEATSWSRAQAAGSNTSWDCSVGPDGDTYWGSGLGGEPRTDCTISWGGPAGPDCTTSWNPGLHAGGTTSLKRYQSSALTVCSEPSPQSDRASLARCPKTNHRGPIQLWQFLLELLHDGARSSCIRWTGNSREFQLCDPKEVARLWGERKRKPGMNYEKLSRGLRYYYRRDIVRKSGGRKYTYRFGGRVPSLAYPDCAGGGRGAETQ", "details": "protein: recombinant; tags: N-terminal GST; dsDNA, one strand shown", "procedure,_shortened": "as §1"}, "CRX": {"target": "CRX (Homo sapiens, UniProt O43186 1-299)", "sequence (O43186 whole entry)": "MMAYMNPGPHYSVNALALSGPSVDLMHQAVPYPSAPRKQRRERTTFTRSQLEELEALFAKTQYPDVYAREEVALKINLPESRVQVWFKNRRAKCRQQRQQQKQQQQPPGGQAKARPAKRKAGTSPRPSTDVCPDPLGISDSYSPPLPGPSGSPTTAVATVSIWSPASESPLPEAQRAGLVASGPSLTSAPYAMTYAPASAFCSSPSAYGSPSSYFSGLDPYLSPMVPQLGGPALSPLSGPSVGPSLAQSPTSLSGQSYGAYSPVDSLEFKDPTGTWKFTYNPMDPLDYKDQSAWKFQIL", "details": "protein: recombinant; tags: N-terminal GST; dsDNA, one strand shown", "procedure,_shortened": "as §1"}, "ETV1": {"target": "ETV1 (Homo sapiens, UniProt P50549 1-477)", "sequence (P50549 whole entry)": "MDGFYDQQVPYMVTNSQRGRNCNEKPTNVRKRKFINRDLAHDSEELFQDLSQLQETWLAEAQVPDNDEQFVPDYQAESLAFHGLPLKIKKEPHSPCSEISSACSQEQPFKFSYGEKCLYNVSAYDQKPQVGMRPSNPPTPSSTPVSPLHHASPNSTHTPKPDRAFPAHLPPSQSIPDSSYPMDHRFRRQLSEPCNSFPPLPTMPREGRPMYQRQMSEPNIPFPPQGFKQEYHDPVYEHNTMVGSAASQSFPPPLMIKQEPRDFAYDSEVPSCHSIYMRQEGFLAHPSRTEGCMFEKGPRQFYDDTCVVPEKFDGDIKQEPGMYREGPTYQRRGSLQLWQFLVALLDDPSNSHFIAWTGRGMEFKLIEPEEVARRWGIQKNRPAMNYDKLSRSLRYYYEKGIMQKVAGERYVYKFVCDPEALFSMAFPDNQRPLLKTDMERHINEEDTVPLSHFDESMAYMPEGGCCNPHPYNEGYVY", "details": "protein: recombinant; tags: N-terminal GST; dsDNA, one strand shown", "procedure,_shortened": "as §1"}, "ERF": {"target": "T4, ERF (Homo sapiens, UniProt P50548 1-548)", "T4 sequence": "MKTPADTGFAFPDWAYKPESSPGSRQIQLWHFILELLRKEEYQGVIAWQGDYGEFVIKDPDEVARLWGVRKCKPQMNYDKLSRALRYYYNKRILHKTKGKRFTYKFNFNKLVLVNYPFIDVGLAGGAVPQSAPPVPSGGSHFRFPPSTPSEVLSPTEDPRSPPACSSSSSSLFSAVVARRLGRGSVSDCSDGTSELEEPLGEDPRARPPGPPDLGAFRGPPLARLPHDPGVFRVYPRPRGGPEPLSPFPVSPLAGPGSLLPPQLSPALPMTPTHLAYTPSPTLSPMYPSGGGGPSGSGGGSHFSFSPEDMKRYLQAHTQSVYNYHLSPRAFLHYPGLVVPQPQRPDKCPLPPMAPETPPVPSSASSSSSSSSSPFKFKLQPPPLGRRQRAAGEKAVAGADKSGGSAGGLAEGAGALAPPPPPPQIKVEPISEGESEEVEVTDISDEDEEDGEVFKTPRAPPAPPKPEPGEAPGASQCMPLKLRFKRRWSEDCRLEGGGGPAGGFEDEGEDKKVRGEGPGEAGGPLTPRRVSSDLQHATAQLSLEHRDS", "details": "protein: recombinant; tags: N-terminal GST; dsDNA, one strand shown", "procedure,_shortened": "as §1"}, "ETV3L": {"target": "T5, ETV3L (Homo sapiens, UniProt Q6ZN32 1-361)", "T5 sequence": "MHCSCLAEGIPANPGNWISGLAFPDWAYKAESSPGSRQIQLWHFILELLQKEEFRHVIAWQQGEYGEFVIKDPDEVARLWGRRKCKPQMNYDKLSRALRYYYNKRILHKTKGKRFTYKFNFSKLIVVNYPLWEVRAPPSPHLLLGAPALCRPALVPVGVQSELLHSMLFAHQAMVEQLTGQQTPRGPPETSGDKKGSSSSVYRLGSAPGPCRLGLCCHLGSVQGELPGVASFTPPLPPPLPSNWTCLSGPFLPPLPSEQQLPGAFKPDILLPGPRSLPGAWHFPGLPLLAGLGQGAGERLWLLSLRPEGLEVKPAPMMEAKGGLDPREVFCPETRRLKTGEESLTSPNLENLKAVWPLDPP", "details": "protein: recombinant; tags: N-terminal GST; dsDNA, one strand shown", "procedure,_shortened": "as §1"}, "ETS2": {"target": "T6, ETS2 (Homo sapiens, UniProt P15036 1-469)", "T6 sequence": "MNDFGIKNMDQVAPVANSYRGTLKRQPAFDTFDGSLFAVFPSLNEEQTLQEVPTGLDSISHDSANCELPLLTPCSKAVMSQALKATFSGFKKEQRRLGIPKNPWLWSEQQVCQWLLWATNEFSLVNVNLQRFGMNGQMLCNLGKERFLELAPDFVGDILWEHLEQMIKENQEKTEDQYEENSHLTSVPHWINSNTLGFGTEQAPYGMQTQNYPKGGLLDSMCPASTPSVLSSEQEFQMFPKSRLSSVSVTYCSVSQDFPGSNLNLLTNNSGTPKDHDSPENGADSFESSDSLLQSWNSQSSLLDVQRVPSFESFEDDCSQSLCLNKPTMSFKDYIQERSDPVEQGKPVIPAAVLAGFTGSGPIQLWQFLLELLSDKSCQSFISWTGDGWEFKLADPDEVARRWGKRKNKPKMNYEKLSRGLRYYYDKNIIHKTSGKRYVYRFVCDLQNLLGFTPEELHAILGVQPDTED", "details": "protein: recombinant; tags: N-terminal GST; dsDNA, one strand shown", "procedure,_shortened": "as §1"}, "ETV6": {"target": "ETV6 (Homo sapiens, UniProt P41212 1-452)", "sequence (P41212 whole entry)": "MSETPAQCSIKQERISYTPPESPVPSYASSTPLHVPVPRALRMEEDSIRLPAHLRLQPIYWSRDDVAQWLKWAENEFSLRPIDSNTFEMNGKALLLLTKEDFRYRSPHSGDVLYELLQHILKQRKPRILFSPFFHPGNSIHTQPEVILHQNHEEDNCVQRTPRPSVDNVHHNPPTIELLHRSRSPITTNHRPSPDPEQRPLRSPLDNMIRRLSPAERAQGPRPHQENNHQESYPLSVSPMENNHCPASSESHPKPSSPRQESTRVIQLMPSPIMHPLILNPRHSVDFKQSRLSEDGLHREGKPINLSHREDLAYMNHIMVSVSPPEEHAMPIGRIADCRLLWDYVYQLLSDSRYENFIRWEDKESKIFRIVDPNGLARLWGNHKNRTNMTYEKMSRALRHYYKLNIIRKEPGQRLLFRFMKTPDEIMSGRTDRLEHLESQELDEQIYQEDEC", "details": "protein: recombinant; tags: N-terminal GST; dsDNA, one strand shown", "procedure,_shortened": "as §1"}},
  "data": [
    {"sequence": "AGATAA", "values": [
      {"measurement": "binding signal", "setting": "FEV", "result": "1.01 fold enrichment (6-mer frequency, TF over GST control)"},
      {"measurement": "binding signal", "setting": "ETV5", "result": "1.01 fold enrichment (6-mer frequency, TF over GST control)"},
      {"measurement": "binding signal", "setting": "HSF1", "result": "1.68 fold enrichment (6-mer frequency, TF over GST control)"},
      {"measurement": "binding signal", "setting": "ELF4", "result": "1.09 fold enrichment (6-mer frequency, TF over GST control)"},
      {"measurement": "binding signal", "setting": "ELK4", "result": "1.08 fold enrichment (6-mer frequency, TF over GST control)"},
      {"measurement": "binding signal", "setting": "ETV2", "result": "1.17 fold enrichment (6-mer frequency, TF over GST control)"},
      {"measurement": "binding signal", "setting": "CRX", "result": "2 fold enrichment (6-mer frequency, TF over GST control)"},
      {"measurement": "binding signal", "setting": "ETV1", "result": "1.04 fold enrichment (6-mer frequency, TF over GST control)"},
      {"measurement": "binding signal", "setting": "ERF", "result": "1.02 fold enrichment (6-mer frequency, TF over GST control)"},
      {"measurement": "binding signal", "setting": "ETV3L", "result": "1.09 fold enrichment (6-mer frequency, TF over GST control)"},
      {"measurement": "binding signal", "setting": "ETS2", "result": "1.04 fold enrichment (6-mer frequency, TF over GST control)"},
      {"measurement": "binding signal", "setting": "ETV6", "result": "1.06 fold enrichment (6-mer frequency, TF over GST control)"}
    ]}
  ]
}
